# High-throughput results deposited in PubChem by National Center for Advancing Translational Sciences (NCATS).
# The list is not random: actives were taken first. Their share in the collection is about 20%.
# HCMV antiviral: inhibitors of human cytomegalovirus. 4.5% of 410,000 active. HFF cells, HCMV-luciferase reporter, 72 h; stronger effect = lower value. activity change, negative = inhibition, % at 57.5 µM. AID 1259415; in the data active = activity change below about -60%; inconclusive = no clear call, values can overlap the other calls; inactive = above about -39%; note: % is set by controls: 0 for no effect and ±100 for the full control effect
#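 Compounds were evaluated in HFFs infected with an HCMV luciferase reporter virus (MOI 1 PFU/cell). Luciferase in lysates collected 72 h post infection served as the replication measure.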
# Pf growth 48h: inhibits P. falciparum growth in the first generation, 48 h. P. falciparum luciferase growth in erythrocytes, 48 h. Potency, µM (highest dose often 28.7 µM), for the others: at the highest dose activity change, negative = inhibition, most hits filed as inhibitors. 5.9% of 310,000 active. AID 504832; note: potency is the fitted concentration of half-maximal effect; % is set by controls: 0 for no effect and ±100 for the full control effect
#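 Growth was read as firefly luciferase luminescence after a 48 h, 37 C, 5% CO2 exposure of compounds to reporter-bearing P. falciparum cultures (0.1% parasitemia, 2% hematocrit final) in Albumax-supplemented RPMI 1640.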
# Cycloheximide cs: affects cycloheximide protein synthesis inhibition readout, counter-screen; cell reporter, cycloheximide protein synthesis inhibition counterscreen; max response, %; 12% of 300,000 active; in the data active = max response mostly above about 13%, no sharp cut-off; inactive = mostly below about 14%; note: read at 38.3 µM for the half of the compounds with a filed dose; 0% is about no effect
# Pf growth 96h: inhibits malaria parasite growth, 96 h. P. falciparum luciferase reporter growth, 96 h. Potency, µM (doses to about 28.7 µM), without a hit: at the top dose activity change, negative = inhibition, hits mostly inhibitors. AID 504834. 6.9% of 320,000 active; note: potency is the fitted concentration of half-maximal effect; % is set by controls: 0 for no effect and ±100 for the full control effect
#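 Luminescence readout: decreased luciferase signal marks inhibited growth of reporter-expressing P. falciparum in infected red cells (2% hematocrit, 0.05% parasitemia final), exposed to compound two generations (96 h, 37 C, 5% CO2).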
# Shiga toxin inh: Shiga toxin inhibition; inhibition, % at 38.7 µM; Vero cells, Shiga toxin protein synthesis inhibition reporter; 9.2% of 290,000 active; in the data active = inhibition mostly above about 28%, no sharp cut-off; inactive = mostly below about 43%; note: 0% is about no effect
# CLK4 ADP-Glo: confirmation of inhibitors of human CDC-like kinase 4. 80% of 65 active. shares compounds with Pf growth 48h. recombinant Clk4, RS peptide, ADP-Glo luminescence. Potency, µM (top dose mostly 80 µM), inactives show at the highest dose activity, negative = inhibition, actives largely listed as inhibitors
# Target sequence (Q9HAZ1 whole entry, looked up): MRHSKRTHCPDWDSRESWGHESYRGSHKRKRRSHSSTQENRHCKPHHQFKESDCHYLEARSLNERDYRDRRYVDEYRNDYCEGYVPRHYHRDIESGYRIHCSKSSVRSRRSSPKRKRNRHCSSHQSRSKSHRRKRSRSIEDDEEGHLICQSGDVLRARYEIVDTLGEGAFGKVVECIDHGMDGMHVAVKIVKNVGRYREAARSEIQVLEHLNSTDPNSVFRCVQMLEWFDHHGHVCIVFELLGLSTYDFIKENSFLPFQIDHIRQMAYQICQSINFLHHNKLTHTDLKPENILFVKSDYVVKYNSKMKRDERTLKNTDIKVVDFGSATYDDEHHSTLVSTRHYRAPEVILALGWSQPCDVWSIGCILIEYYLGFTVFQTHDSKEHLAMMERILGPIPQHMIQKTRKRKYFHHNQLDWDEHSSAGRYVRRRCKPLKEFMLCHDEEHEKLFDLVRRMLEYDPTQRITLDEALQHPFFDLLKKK
# CLK4 ADP FP: CLK4 (human) inhibition, Transcreener FP confirmation. 70% of 65 active. Potency, µM (highest dose often 80 µM), for inactives: at the highest dose activity, negative = inhibition, actives largely listed as inhibitors. shares compounds with Pf growth 48h. recombinant Clk4, ADP Transcreener FP, RS peptide
# * = called active by the depositor; i = inactive; ? = inconclusive; . = no result given; ! = repeats disagree. Unless noted, calls come from the whole dose curve; as a rule, active = well fitted curve in the direction sought with a large enough effect; inconclusive = small, poorly fitted or top-dose-only effect, or another doubt; inactive = no such curve, though single readings can be large; an effect the other way counts as inactive or inconclusive.
SMILES,HCMV antiviral,Pf growth 48h,Cycloheximide cs,Pf growth 96h,Shiga toxin inh,CLK4 ADP-Glo,CLK4 ADP FP
CCOC(=O)N1CCN(c2cccc(C)c2C)CC1,-22,4%,-5,-17%,-17,.,.
COc1cc(C(=O)N=c2sccn2C)c([N+](=O)[O-])cc1OC,-9,11%,-2,?,-11,.,.
CCOC(=O)c1c(NC(=O)COC(=O)c2ccc(Cl)nc2)sc(C(=O)N(C)C)c1C,-19,?,.,-5%,.,.,.
Cc1cccc(CNc2ncnc3ccc(-c4cccnc4)cc23)c1,-8,12µM*,.,6.6µM*,.,2.8µM*,5µM*
O=C(Nc1ccc(Br)cc1)Nc1nc2c(s1)CCCCCC2,15,.,.,.,.,.,.
OCCNc1nc(-c2ccccc2)c2cc(Cl)ccc2n1,-15,0%,7,11%,-14,.,.
Cc1ccc(-c2cc(-c3ccccc3)[nH]c(=S)c2C#N)cc1,-39,?,-2,38%,2,.,.
CC(OC(=O)c1ccc2c(=O)n3c(nc2c1)CCC3)C(=O)Nc1ccc(C(N)=O)cc1 (stereo not drawn),0,45%,.,2%,.,.,.
Cc1csc(CNc2ncnc3ccc(-c4ccccc4Cl)cc23)c1,1,9.3µM*,.,2.6µM*,.,8.9µM*,?
CN1C(=O)NC(NS(=O)(=O)c2ccc(N)cc2)(C(F)(F)F)C1=O (stereo not drawn),-26,i,-8,?,21,.,.
Cc1csc(CNc2ncnc3ccc(-c4ccoc4)cc23)c1,-86*,13µM*!,.,?,.,0.56µM*,0.56µM*
Cc1cccc(CNc2ncnc3ccc(-c4ccc5c(c4)OCCO5)cc23)c1,-89*,4.7µM*,.,3.3µM*,.,0.56µM*,0.71µM*
Cc1csc(CNc2ncnc3ccc(-c4cccnc4)cc23)c1,-15,?,.,10µM*,.,4.5µM*,11µM*
Cc1csc(CNc2ncnc3ccc(-c4ccc5c(c4)OCO5)cc23)c1,-69*,10µM*,.,3.3µM*,.,0.16µM*,0.16µM*
CN1C2CCC1CC(OC(=O)c1ccc(Cl)cc1)C2 (stereo not drawn),49,?,-2,1%,-23,.,.
CCC(Sc1nc(-c2ccc(F)cc2)nc2c1Cc1c(CO)cnc(C)c1O2)C(=O)Nc1ccc(F)cc1 (stereo not drawn),17,.,.,.,.,.,.
COc1cc(C2SC(C)C(=O)N2CCc2ccccc2)cc(OC)c1OC (stereo not drawn),51,-20%,-1,?,-14,.,.
CCC(=O)N1CCc2cc(Br)cc(S(=O)(=O)N3CCN(c4ccc(C(C)=O)cc4)CC3)c21,19,.,.,.,.,.,.
O=C(NC1CCCC1)C1CCN(C(=O)c2ccc(Cl)cc2Cl)CC1,6,-2%,-7,18%,-10,.,.
Cc1cccc(CNc2ncnc3ccc(-c4cccc(C)c4)cc23)c1,.,13µM*,.,3.7µM*,.,14µM*,?
Cc1ccc(Cl)cc1NC(=O)Cn1cc2c(n1)CCCCC2,-15,.,.,.,.,.,.
Cc1cccc(CNc2ncnc3ccc(-c4ccc5c(ccn5C)c4)cc23)c1,.,3.3µM*,.,1.9µM*,.,?,?
Fc1cccc(CNc2ncnc3ccc(-c4ccoc4)cc23)c1,.,?,.,?,.,3.5µM*,3.5µM*
COc1cccc(-c2ccc3ncnc(NCc4cc(C)cs4)c3c2)c1,-38,6.6µM*,.,4.1µM*,.,0.89µM*,1.3µM*
c1coc(-c2ccc3ncnc(NCc4cccs4)c3c2)c1,.,?,.,?,.,28µM*,28µM*
SMILES,HCMV antiviral,Pf growth 48h,Cycloheximide cs,Pf growth 96h,Shiga toxin inh,CLK4 ADP-Glo,CLK4 ADP FP
O=C(NCc1ccc(C(F)(F)F)cc1)O[C@H]1CC[C@@]23CCCN2C(=O)CCC[C@H]3[C@H]1Cc1ccccc1,0,.,.,.,.,.,.
Clc1ccccc1-c1ccc2ncnc(NCc3cccs3)c2c1,-7,5.9µM*,.,3.7µM*,.,6.3µM*,?
Cc1csc(CNc2ncnc3ccc(-c4ccc5c(c4)OCCO5)cc23)c1,8,12µM*,.,?,.,0.45µM*,0.56µM*
Fc1cccc(CNc2ncnc3ccc(-c4cccc(Cl)c4)cc23)c1,.,6.6µM*,.,2.9µM*,.,7.1µM*,13µM*
O=S(=O)(Cc1ccc(Cl)cc1)NCc1cccnc1,5,-8%,1,42%,-11,.,.
COc1ccccc1-n1c(SCC(=O)c2ccc(O)cc2O)nc2cc([N+](=O)[O-])ccc21,134,14%,2,?,-4,.,.
Cc1sc(NC(=O)c2ccco2)c(C(c2ccc(F)cc2)N2CCN(C)CC2)c1C (stereo not drawn),.,?,14,?,32,.,.
